Experimental findings from PubChem BioAssay are described below.

A number with no mark means an inactive call. No rule for the calls is given here. Starred links: 1 amine or outer side, 2 acyl side, 3 side chain; linkers in the order of their positions; H or OH if unused. Positions of bridges follow the written chain, without caps; N, C: chain ends. Non-standard residues stand in square brackets, D forms with d. Residues, ends and D or L forms follow the SMILES beside them. ξ: configuration not given here. *: point of attachment. ΔAla(E,3-NHCONH2) = NC(=O)N/C=C(/N)C(=O)O; X1 = NC1=NCCC(C(N[*:1])C(=O)[*:2])N1; ξβ3hOrn = NCCCC(N)CC(=O)*; Dap = NC[CH](N)C(=O)O

The assay has as its system Aerobactin synthetase IucA (Klebsiella pneumoniae hvKP1). Nature of the assay: IucA enzyme inhibition, primary screen, biochemical, Spectrum library (AID 1346200).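 Also: 100% = wells without compound and 0% = wells lacking enzyme.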 To be noted: malachite green pyrophosphate, A620, at 8 µM, active compounds read low.
`CC1=C(/C=C/C(C)=C/C=C/C(C)=C/C=C/C=C(C)/C=C/C=C(C)/C=C/C(=O)[C@]2(C)C[C@@H](O)CC2(C)C)C(C)(C)C[C@H](O)C1`: the activity remaining is 108%.

Take `CC1=CC(=O)C2C(C)(C)CCC[C@]2(C)[C@@]1(O)CCc1ccoc1` (stereo partly specified): the activity remaining was 105%.

For `NC(=O)NC(=O)Cc1ccccc1`, the activity remaining is 93%.

Take `C=CCc1ccc(O)c(OC)c1`: the activity remaining is 115%.

`c1ccc2[nH]c(-c3cscn3)nc2c1`: the activity remaining was 111%.

On to `NCCCC(N)CC(=O)NCC1NC(=O)C(CO)NC(=O)C(N)CNC(=O)C(C2CCN=C(N)N2)NC(=O)/C(=C\NC(N)=O)NC1=O` (stereo not drawn) (H-[Dap]S[Dap](ξβ3hOrn)[ΔAla(E,3-NHCONH2)][X1]; lactam 1-C; configuration not given here), for which the activity remaining is 101%.

On to `COc1ccc2c(=O)c(CC(=O)O)coc2c1`, for which the activity remaining is 117%.

As for `C=NC(C(=O)NC1C(=O)N2C1SC(C)(C)C2C(=O)O)c1ccccc1` (stereo unspecified), the activity remaining was 110%.

On to `CC1(C)O[C@@H]2CC3C4CCC5=CC(=O)CCC5(C)C4(F)C(O)CC3(C)[C@]2(C(=O)CCl)O1` (stereo partly specified), for which the activity remaining was 93.6%.

With `CC(=O)O[C@H]1C[C@@H](OC(C)=O)C(C)(C)C2C[C@@H](OC(C)=O)[C@]3(C)C([C@H](OC(C)=O)C[C@@]4(C)[C@H](c5ccoc5)OC(=O)[C@H]5O[C@]543)[C@]21C` (stereo partly specified), the activity remaining is 104%.

Take `C[C@@H]1CC[C@]2(C(=O)O)CC[C@]3(C)C(=CCC4[C@@]5(C)CC[C@H](O)C(C)(C)C5CC[C@]43C)C2[C@H]1C` (stereo partly specified): the activity remaining was 128%.
